{
  "source": "PubChem BioAssay AID652154",
  "about": "(Broad Institute, 2013)",
  "note": "Values joined by “and” are separate entries in the source; they are usually repeats but may differ in a detail not shown here. Identical values can stand only once. The campaign covered roughly 360,000 compounds. About 4,200 (1.2%) were called active.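 Rule for the calls: active = mean replicate inhibition at least 60% with every replicate also reaching 60%; inconclusive = only one of the two criteria is met; inactive = mean below 60% and not all replicates reaching 60%.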 The entries come from a sample that favours actives as a whole.",
  "data": [
    {"assay": "PAX8 transcriptional activity inhibition in RMG-I – RMG-I cells, luciferase, single concentration, primary screen (AID 652154);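 note: luciferase light reporting Pax8 driven TPO promoter activity; plate controls were median of neutral control wells for no effect and mitoxantrone controls for full effect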", "conditions": "RMG-I TPO-luciferase reporter, SteadyGlo, 24 h; at 12.6 µM; stronger effect = higher value", "values": [
      {"smiles": "COC(=O)C1=C(c2ccc(F)cc2OCc2ccccc2)C[C@@H]2CC[C@H]1N2C(=O)NCc1ccc(C(C)(C)C)cc1", "inhibition": "79% (active)"},
      {"smiles": "C/C=C/c1ccc(C2[C@@H]3CN(S(C)(=O)=O)C[C@H]2N3)cc1", "note": "(stereo not given in full)", "inhibition": "9.75% (inactive)"},
      {"smiles": "O=C(Cc1ccccc1)N1CCCCN2[C@H](C1)[C@H](c1ccc(C#CC3(O)CCCC3)cc1)[C@@H]2CO", "inhibition": "12.4% (inactive)"},
      {"smiles": "CN(C)CC1Oc2ccccc2OC1(O)c1ccccc1", "note": "(stereo not given)", "inhibition": "78.4% (active)"},
      {"smiles": "O=C(O)[C@@H]1[C@@H](CO)[C@@H]2Cn3c(ccc(-c4ccccc4F)c3=O)[C@H]1N2C(=O)c1cccnc1", "inhibition": "-13.1% (inactive)"},
      {"smiles": "O=S(=O)(c1ccccc1)N1CCC2CCNC2C1", "note": "(stereo not given)", "inhibition": "-15.4% (inactive)"},
      {"smiles": "COC(=O)C[C@H]1CC[C@H]2NC[C@@H](O)COC[C@@H]2O1", "inhibition": "2.02% (inactive) and -13.9% (inactive)"},
      {"smiles": "O=C1NCN(c2ccccc2)C12CCN(C(c1cccs1)c1nnnn1C1CCCCC1)CC2", "note": "(stereo not given)", "inhibition": "-2.94% (inactive)"},
      {"smiles": "CCOC(=O)[C@@H]1[C@@H]2NC(=O)N[C@@]1(C)Oc1ccccc12", "inhibition": "8.82% (inactive) and -6.19% (inactive)"},
      {"smiles": "COC(=O)C1=C(c2ccc(F)cc2OCc2ccccc2)C[C@@H]2CC[C@H]1N2C(=O)NCc1ccc(OC)c(OC)c1", "inhibition": "21.7% (inactive)"},
      {"smiles": "COC(=O)[C@@H]1[C@@H](CO)[C@@H]2Cn3c(ccc(-c4ccc(F)cc4)c3=O)[C@H]1N2C(C)=O", "inhibition": "-4.95% (inactive)"},
      {"smiles": "C/C=C/c1ccc([C@H]2[C@H](CO)N3CCCCN(C(=O)Cc4ccncc4)C[C@@H]23)cc1", "inhibition": "11.3% (inactive)"},
      {"smiles": "COc1cccc(C(c2nnnn2-c2ccc3c(c2)OCCO3)N2CCC3(CC2)C(=O)NCN3c2ccccc2)c1OC", "note": "(stereo not given)", "inhibition": "-8.19% (inactive)"},
      {"smiles": "Brc1ccc2c(c1)CNCc1cnnn1-2", "inhibition": "-19.7% (inactive)"},
      {"smiles": "COC(=O)C1=C(c2ccc(F)cc2OCc2ccccc2)C[C@@H]2CC[C@H]1N2C(=O)NCc1ccc2[nH]ccc2c1", "inhibition": "89% (active)"},
      {"smiles": "OC[C@@H]1[C@H]2c3ccccc3NC[C@H]2N1Cc1cccnc1", "inhibition": "2.56% (inactive)"},
      {"smiles": "COC(=O)C[C@@H]1CC[C@@H]2NC[C@@H](O)COC[C@H]2O1", "inhibition": "2.66% (inactive)"},
      {"smiles": "O=C(Cc1ccncc1)N1CCCCN2[C@@H](CO)[C@H](c3ccc(C#CC4(O)CCCC4)cc3)[C@@H]2C1", "inhibition": "-6.83% (inactive)"},
      {"smiles": "CC(=CCOc1ccc2ccc(=O)oc2c1)C1=CC(=O)C(C)(C)O1", "inhibition": "108% (active)"},
      {"smiles": "CC1=CC(=Cc2sc3ccccc3[n+]2C)C=C(C)O1", "inhibition": "74.9% (active)"},
      {"smiles": "O=c1[nH]c2ccccc2n1C1CCN(C(c2ccnc3ccccc23)c2nnnn2Cc2ccccc2)CC1", "note": "(stereo not given)", "inhibition": "-10.5% (inactive)"},
      {"smiles": "CSCCC(c1nnnn1C(C)(C)C)N1CCC(n2c(=O)[nH]c3ccccc32)CC1", "note": "(stereo not given)", "inhibition": "32.9% (inactive)"},
      {"smiles": "COc1ccc(-n2nnnc2C(c2cccc3ccccc23)N2CCC(n3c(=O)[nH]c4ccccc43)CC2)cc1", "note": "(stereo not given)", "inhibition": "63.7% (active)"},
      {"smiles": "COC(=O)[C@@H]1[C@@H](CO)[C@@H]2Cn3c(ccc(-c4cccc(C(=O)N(C)C)c4)c3=O)[C@H]1N2C(=O)NC(C)C", "inhibition": "-0.877% (inactive)"},
      {"smiles": "COc1cccc(-c2ccc3n(c2=O)C[C@H]2[C@H](CO)[C@@H](C(=O)O)[C@@H]3N2C(=O)c2cnccn2)c1", "inhibition": "-1.69% (inactive)"},
      {"smiles": "O=c1[nH]c2ccccc2n1C1CCN(C(c2ccccc2)c2nnnn2Cc2ccccc2)CC1", "note": "(stereo not given)", "inhibition": "82.1% (active)"},
      {"smiles": "COc1cccc(-c2ccc3n(c2=O)C[C@@H]2[C@@H](CO)[C@H](C(=O)O)[C@H]3N2C(=O)c2cnccn2)c1", "inhibition": "1.83% (inactive)"},
      {"smiles": "O=C(Cc1ccncc1)N1CCCCN2[C@H](CO)[C@@H](c3ccc(C#CC4(O)CCCC4)cc3)[C@H]2C1", "inhibition": "-4.86% (inactive)"},
      {"smiles": "O=C(O)[C@H]1[C@H](CO)[C@H]2Cn3c(ccc(-c4ccccc4)c3=O)[C@@H]1N2S(=O)(=O)c1ccccc1F", "inhibition": "-5.43% (inactive)"},
      {"smiles": "CCOC(=O)[C@]12Cc3cc(OC)ccc3[C@H]1N(C(C)C)C(=O)c1ccccc12", "inhibition": "-13.7% (inactive)"},
      {"smiles": "O=C(Cc1cccnc1)N1CCCCN2[C@@H](CO)[C@H](c3ccc(C#CC4CCCC4)cc3)[C@@H]2C1", "inhibition": "-34.4% (inactive)"},
      {"smiles": "CS(=O)(=O)N1CCC2CCNC2C1", "note": "(stereo not given)", "inhibition": "-27.9% (inactive)"},
      {"smiles": "CCOC(=O)[C@]12Cc3ccccc3[C@H]1N(C1CCCCC1)C(=O)c1cc(OC)ccc12", "inhibition": "49.5% (inactive)"},
      {"smiles": "O=C(Cc1ccncc1)N1CCCCN2[C@@H](CO)[C@H](c3ccc(-c4ccncc4)cc3)[C@@H]2C1", "inhibition": "6.85% (inactive)"},
      {"smiles": "COc1cc(OC)cc(C(=O)NCCN2CCC3(CC2)C(=O)NCN3c2ccccc2)c1", "inhibition": "-21.4% (inactive)"},
      {"smiles": "COc1ccc(C#Cc2ccc([C@H]3[C@H](CO)N4CCCCN(C(=O)Cc5ccccc5)C[C@@H]34)cc2)cc1", "inhibition": "-13.5% (inactive)"},
      {"smiles": "O=C(Cc1ccccc1)N1CCCCN2[C@H](CO)[C@H](c3ccc(C#Cc4ccccc4)cc3)[C@H]2C1", "inhibition": "0.0955% (inactive)"},
      {"smiles": "Cc1cc(N2CCNC[C@@H]2C)ccc1N1CC[C@H](O)C1", "inhibition": "1.43% (inactive)"},
      {"smiles": "COc1cccc(-c2ccc([C@H]3[C@H]4CN(C(=O)Cc5ccncc5)CCCCN4[C@H]3CO)cc2)c1", "inhibition": "47.9% (inactive)"},
      {"smiles": "O=C(Cc1ccccn1)N1CCCCN2[C@@H](CO)[C@@H](c3ccc(C#Cc4ccccc4)cc3)[C@@H]2C1", "inhibition": "9.59% (inactive)"},
      {"smiles": "O=C(Cc1ccccn1)N1CCCCN2[C@H](C1)[C@H](c1ccc(-c3ccccc3F)cc1)[C@@H]2CO", "inhibition": "19.2% (inactive)"},
      {"smiles": "CCCCCCCCCCCCn1ccc(=N)cc1", "inhibition": "101% (active)"},
      {"smiles": "C/C=C/c1ccc(C2[C@@H]3CN(Cc4cncnc4)C[C@H]2N3)cc1", "note": "(stereo not given in full)", "inhibition": "-5.53% (inactive)"},
      {"smiles": "COC(=O)C1=C(c2ccc(OCc3ccccc3)cc2)C[C@@H]2CC[C@H]1N2C(=O)NCc1cccc(F)c1", "inhibition": "5.35% (inactive)"},
      {"smiles": "CCC(C)(O)C(=O)OC1C(=O)OC2CC3C(C)=CC(=O)C(O)C3(C)C3C4(O)OCC23C1C(C)C4O", "note": "(stereo not given)", "inhibition": "96.4% (active)"},
      {"smiles": "COC(=O)C1=C(c2ccc(F)cc2OCc2ccccc2)C[C@@H]2CC[C@H]1N2C(=O)NCc1ccc(Cl)cc1", "inhibition": "24.6% (inactive)"},
      {"smiles": "N#Cc1cccc(-c2ccc([C@H]3[C@@H](CO)N4CCCCN(C(=O)Cc5cccnc5)C[C@@H]34)cc2)c1", "inhibition": "-12% (inactive)"},
      {"smiles": "COC(=O)[C@H]1[C@H](CO)[C@H]2Cn3c(ccc(-c4cccc(F)c4)c3=O)[C@@H]1N2Cc1ccccc1", "inhibition": "7.46% (inactive)"},
      {"smiles": "CCOc1ccc(-c2cc(C)[n+](CCN(CC)CC)c(-c3ccc(OCC)cc3)c2)cc1", "inhibition": "87.4% (active)"},
      {"smiles": "COC(=O)C1=C(c2ccccc2OCc2ccccc2)C[C@@H]2CC[C@H]1N2C(=O)NCc1ccc(OC)cc1", "inhibition": "15% (inactive)"}
    ]}
  ]
}
